From PubChem BioAssay AID1159580 (chemical genetic matrix, 2015)
“And” between values parts separate entries of the source, which are not always exact repeats. Equal values may be shown once. About 2,000 (36%) of roughly 5,500 compounds were called active. Another 18% or so got no clear call; they are omitted. Rule as the data show it: active = normalized growth mostly below about 0.91 (no sharp cut-off); inconclusive = no clear call, values can overlap the other calls; inactive = mostly above about 0.92. Some of the results follow.

Experiment: chemical genetic growth profiling, strain panel (AID 1159580);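 also: tested at 20 µM; growth read once vehicle control cultures reached saturation at 30 °C; 1 = growth at the plate median or of vehicle wells; lower values mean less growth of the strain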
Conditions: S. cerevisiae deletion strains, growth OD

Measured: normalized growth

CC(=O)Oc1ccc2c(c1)CCC1C2CC[C@@]2(C)C1CC[C@@H]2OC(C)=O (some centres undefined)
active: locus YDR137W, strain rgp1, hits give low values 0.841 | locus YDR392W, strain spt3, hits give low values 0.674
inactive: locus YAL021C, strain ccr4, hits give low values 1.01 | locus YAL026C, strain drs2, hits give low values 0.984 | locus YAL030W, strain snc1, hits give low values 0.984 | locus YBL061C, strain skt5, hits give low values 0.977 | locus YBR009C, strain hhf1, hits give low values 0.969 | locus YBR021W, strain FUR4, hits give low values 0.955 | locus YBR023C, strain chs3, hits give low values 0.957 | locus YBR171W, strain sec66, hits give low values 0.921 | locus YBR229C, strain ROT2, hits give low values 0.94 | locus YBR231C, strain swc5, hits give low values 1.02 | locus YBR279W, strain paf1, hits give low values 1.02 | locus YCL011C, strain gbp2, hits give low values 0.991 | locus YCL016C, strain dcc1, hits give low values 0.991 | locus YCL029C, strain bik1, hits give low values 0.972 | locus YCL069W, strain vba3, hits give low values 0.989 | locus YCR088W, strain abp1, hits give low values 0.978 | locus YDL005C, strain med2, hits give low values 1 | locus YDL035C, strain GPR1, hits give low values 0.971 | locus YDL040C, strain nat1, hits give low values 0.994 | locus YDL074C, strain BRE1, hits give low values 0.872 | locus YDL101C, strain DUN1, hits give low values 0.969 | locus YDL134C, strain PPH21, hits give low values 0.985 | locus YDL185W, strain tfp1, hits give low values 0.983 | locus YDL192W, strain arf1, hits give low values 0.984 | locus YDR001C, strain nth1, hits give low values 0.983 | locus YDR069C, strain doa4, hits give low values 0.983 | locus YDR101C, strain arx1, hits give low values 0.967 | locus YDR159W, strain sac3, hits give low values 0.924 | locus YDR162C, strain NBP2, hits give low values 0.969 | locus YDR195W, strain ref2 1.08 | locus YDR297W, strain sur2, hits give low values 0.988 | locus YDR318W, strain mcm21, hits give low values 0.971 | locus YDR334W, strain swr1, hits give low values 0.994 | locus YDR335W, strain msn5, hits give low values 1.03 | locus YDR388W, hits give low values 0.979 | locus YDR502C, strain sam2, hits give low values 0.969 | locus YEL003W, strain gim4, hits give low values 0.973 | locus YEL037C, strain rad23, hits give low values 0.992 | locus YEL061C, strain CIN8 (second series), hits give low values 0.992 | locus YEL061C, strain CIN8, hits give low values 0.964 | locus YER015W, strain faa2, hits give low values 1 | locus YER016W, strain bim1, hits give low values 1 | locus YER110C, hits give low values 0.984 | locus YER111C, strain swi4, hits give low values 0.986 | locus YER155C, strain BEM2 (second series), hits give low values 0.951 | locus YER155C, strain BEM2, hits give low values 0.973 | locus YER167W, strain BCK2, hits give low values 0.971 | locus YFR010W, strain ubp6, hits give low values 1 | locus YGL078C, strain dbp3, hits give low values 0.98 | locus YGL086W, strain mad1, hits give low values 0.958 | locus YGL167C, strain pmr1, hits give low values 0.973 | locus YGL173C, strain kem1, hits give low values 0.987 | locus YGL227W, strain vid30, hits give low values 0.989 | locus YGL240W, strain doc1, hits give low values 0.993 | locus YGL248W, strain PDE1, hits give low values 0.94 | locus YGL253W, strain hxk2, hits give low values 1.01 | locus YGR078C, strain PAC10, hits give low values 0.943 | locus YGR135W, strain pre9, hits give low values 0.986 | locus YGR229C, strain SMI1, hits give low values 0.954 | locus YGR252W, strain gcn5, hits give low values 0.947 | locus YHR013C, strain ard1, hits give low values 1.02 | locus YHR027C, strain rpn1, hits give low values 0.995 | locus YHR030C, strain SLT2, hits give low values 0.988 and 0.952 | locus YHR079C, strain IRE1 (second series), hits give low values 0.977 | locus YHR079C, strain IRE1, hits give low values 0.937 | locus YHR094C, strain hxt1, hits give low values 0.978 | locus YHR129C, strain ARP1, hits give low values 0.982 | locus YHR142W, strain chs7, hits give low values 0.953 | locus YHR200W, strain rpn10, hits give low values 0.963 | locus YIL066C, strain RNR3, hits give low values 0.948 | locus YIL073C, strain SPO22, hits give low values 0.97 | locus YIL125W, strain kgd1, hits give low values 0.966 | locus YIR030C, strain dcg1, hits give low values 0.981 | locus YJL092W, strain hpr5, hits give low values 0.975 | locus YJL095W, strain BCK1 (second series), hits give low values 0.973 | locus YJL095W, strain BCK1, hits give low values 0.926 and 0.951 | locus YJL115W, strain asf1, hits give low values 0.997 | locus YJL129C, strain trk1, hits give low values 0.886 | locus YJL134W, strain LCB3, hits give low values 0.978 | locus YJL154C, strain vps35, hits give low values 0.995 | locus YJL164C, strain tpk1, hits give low values 0.958 | locus YJL166W, strain qcr8, hits give low values 0.988 | locus YJL168C, strain set2, hits give low values 0.963 | locus YJL187C, strain SWE1 (second series), hits give low values 0.956 | locus YJL187C, strain SWE1, hits give low values 0.979 | locus YJR043C, strain POL32, hits give low values 0.976 | locus YJR066W, strain TOR1, hits give low values 0.956
